Compounds without any hit were thinned out: in the full panel of roughly 83,000, 20% have a hit.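 Method: cells in 96-well plates; compound added at one concentration; 48 h incubation; percent growth measured; values under 10 scored active.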 The source made the active and inactive calls.
What was measured:
Assay in all cases: NCI-60 one-dose screen, 48 h (100 = growth as untreated, 0 = no growth, -100 = all killed)
[1] = test system: SR leukemia; details: 10 µM unless noted
[2] = test system: RPMI-8226 leukemia; details: 10 µM unless noted
[3] = test system: OVCAR-8 ovarian; details: 10 µM unless noted
[4] = test system: OVCAR-5 ovarian; details: 10 µM unless noted
[5] = test system: OVCAR-4 ovarian; details: 10 µM unless noted
[6] = test system: SK-OV-3 ovarian; details: 10 µM unless noted
[7] = test system: IGROV1 ovarian; details: 10 µM unless noted
[8] = test system: OVCAR-3 ovarian; details: 10 µM unless noted
[9] = test system: NCI/ADR-RES ovarian; details: 10 µM unless noted
[10] = test system: T-47D breast; details: 10 µM unless noted
[11] = test system: BT-549 breast; details: 10 µM unless noted
[12] = test system: MDA-MB-435 melanoma; details: 10 µM unless noted
[13] = test system: SW-620 colon; details: 10 µM unless noted
[14] = test system: MCF7 breast; details: 10 µM unless noted
[15] = test system: HCT-116 colon; details: 10 µM unless noted
[16] = test system: HCC-2998 colon; details: 10 µM unless noted
[17] = test system: KM12 colon; details: 10 µM unless noted
[18] = test system: HS 578T breast; details: 10 µM

Measured: growth

O=C(CS)OCC(COC(=O)CS)(COC(=O)CS)COC(=O)CS
inactive: [1] 38.6% | [2] 90.6% | [3] 82.2% | [4] 104% | [5] 83.6% | [6] 103% | [7] 94.4% | [8] 109% | [9] 74.3% | [10] 89.1% | [11] 108% | [12] 78.8% | [13] 107% | [14] 75.9% | [15] 79.6% | [16] 92.2% | [17] 67.5%

CNC(=O)c1ccccc1Sc1ccc2c(/C=C/c3ccccn3)n[nH]c2c1
inactive: [1] 10.4% | [2] 25.2% | [3] 28.4% | [4] 41.4% | [5] 34.2% | [6] 44.5% | [7] 23.1% | [8] 52.7% | [9] 36.9% | [11] 16.2% | [12] 39% | [13] 17.8% | [14] 35.2% | [15] 29.9% | [16] 68.9% | [17] 17.2%
active: [10] -12.4%

Cc1cc(NC(=O)c2ccc(N)cc2)ccc1N=Nc1ccc2cc(S(=O)(=O)O)cc(S(=O)(=O)O)c2c1
inactive: [1] 107% | [2] 94% | [3] 107% | [4] 98.7% | [5] 117% | [6] 103% | [7] 102% | [18] 110% | [9] 108% | [10] 105% | [11] 108% | [12] 101% | [13] 96.7% | [14] 109% | [15] 111% | [16] 105% | [17] 105%

Cn1nc(C(F)(F)F)cc1-c1c[nH]c(OCc2ccc(Cl)cc2)c(-c2ccc(Cl)c(C(F)(F)F)c2)c1=O
inactive: [1] 27.5% | [3] 12.5% | [4] 13% | [5] 15.3% | [7] 24.1% | [13] 12.6% | [16] 13.3%
active: [2] -26.6% | [6] -6.23% | [8] 7.83% | [9] 1.94% | [11] 2.51% | [12] 1.96% | [14] 1.28% | [15] 4.49% | [17] 8.85%

O=c1c2sc3ncc(Cl)cc3c2nnn1-c1cccc(Cl)c1
inactive: [1] 77.7% | [2] 82.4% | [3] 79.8% | [4] 86.2% | [6] 40.7% | [7] 63% | [8] 24.7% | [11] 85.4% | [12] 66.9% | [13] 80.5% | [14] 82.5% | [15] 31.3% | [16] 125% | [17] 87.4%
active: [5] -7.2%

COC(=O)/C=C/c1cc(OC(C)=O)c2c(c1)[C@@H](C(=O)OC)[C@H](c1ccc(OC(C)=O)c(OC(C)=O)c1)O2
active: [2] 3.3% | [8] -21.9% | [9] -5.91% | [12] -64.8% | [15] 6.38% | [17] 5.97%
inactive: [1] 10.8% | [3] 11% | [4] 20.6% | [5] 30.4% | [6] 36.4% | [7] 12.2% | [10] 74.7% | [13] 15.7% | [14] 15.6% | [16] 22.2%

CCC(=O)NC(O)C(Cl)(Cl)C(C)Cl (stereo not given)
inactive: [1] 105% | [2] 105% | [3] 98.1% | [4] 105% | [5] 109% | [6] 107% | [7] 99.6% | [8] 105% | [9] 96.3% | [10] 85.4% | [12] 96.8% | [13] 105% | [14] 90.3% | [15] 103% | [16] 101% | [17] 103%

O=C(O)c1cn(-c2ccccc2)nc1-c1ccc(O)cc1
inactive: [1] 93.3% | [2] 96.7% | [3] 90.8% | [4] 101% | [5] 92.2% | [6] 92.4% | [7] 111% | [18] 94.2% | [9] 101% | [10] 101% | [11] 99.3% | [12] 103% | [13] 98.5% | [14] 88.7% | [15] 96.4% | [16] 95.5%

Cc1cc(C)cc(CCCCCCCCCCCCCCCCCC(=O)O)c1
inactive: [1] 107% | [2] 99.4% | [3] 103% | [4] 103% | [5] 105% | [6] 105% | [7] 108% | [8] 102% | [10] 82.4% | [11] 103% | [12] 115% | [13] 108% | [14] 96.1% | [15] 99.9% | [17] 106%

C[C@@H]1C[C@H](N)C[C@H](c2ccncc2NC(=O)c2ccc(F)c(-c3c(F)cccc3F)n2)C1
inactive: [3] 62.6% | [4] 71.3% | [5] 53.2% | [6] 62% | [7] 46.5% | [8] 74.5% | [9] 65.8% | [12] 34.5% | [13] 45.5% | [14] 40.2% | [15] 48.1% | [17] 48.3%
active: [1] -17.7% | [2] 4.68% | [10] 4.14%
